# From PubChem BioAssay (EPA / NIEHS)
# Calls of active or inactive are those of the source. How the source made its calls: active means hit-call score of the fitted dose curve at least 0.9, where 1 is the maximum; inactive means score below 0.9.
# Read-out: Tumor necrosis factor receptor superfamily member 6 (Homo sapiens) (UniProt P25445)
# Experiment: LTEA_HepaRG_FAS: Life Technologies and Expression Analysis (LTEA) Assay for Fas cell surface death receptor (FAS) using HepaRG (AID 2283447)
# Conditions: mRNA level, 48 h; actives raise or lower the signal
# Description: LTEA_HepaRG is a cell based, multiplexed-readout assay that uses HepaRG, a human liver cell line, with measurements taken at 48 hours after chemical dosing on a 96-well plate.LTEA_HepaRG_FAS is one of 102 assay component(s) measured in the LTEA HepaRG cell culture assay. It is a marker of Cell proliferation, survival, death.Data from the assay component LTEA_HepaRG_FAS was analyzed into 1 endpoint. This assay endpoint, LTEA_HepaRG_FAS, was analyzed with bidirectional fitting relative to DMSO as the negative control and baseline of activity. Using a type of inducible reporter, measures of mRNA induction for gain or loss-of-signal activity can be used to understand regulation of transcription factor activity. To generalize the intended target to other relatable targets, this assay endpoint is annotated to the cytokine receptor intended target family, where the subfamily is TNF receptor.
# A total of 1060 chemcials from the ToxCast library were tested in eight-point concentration-response experiments. Cell culture and cytotoxicity assays were conducted at Thermo Fisher Scientific's Custom Services facility (Madison, WI). A single lot of human HepaRG cells (Thermo Fisher Scientific, Frederick, MD) was used for the cell culture experiments. 96-well format collagen type I coated plates of human HepaRG cells were prepared using established methods. Briefly, cryopreserved HepaRG cells were thawed, plated at a density of approximately 100,000 cells/well in HepaRG Thaw, Plate, and General Purpose media (HPRG770, Thermo Fisher Scientific), and incubated for 48 hours. 0.5% DMSO was selected as vehicle control to balance the requisite need of DMSO in HepaRG cultures to maintain differentiation (for example, baseline metabolism, proportions of hepatocytes vs. cholangiocytes), while enabling further hepatic receptor pathway activation (for example, PXR and CAR) in response to chemical exposure. 48 hours after plating, the culture medium was replaced with HepaRG Serum-Free Incudtion Media. Cells were exposed to each test chemical in duplicate and maintained in CO2 incubators for another 48 hours. Chemical plates were thawed to room temperature and 200x concentrations of treatment groups were prepared. 8-point conentration-reponse curves were made with the highest exposure at 100 uM, followed by half-log dilutions, all in 0.5% DMSO. Each test plate contained variouse controls, induction positive controls (1mM phenobarbital), cytotoxicity positive controls ([…] aflatoxin B1), vehicle controls (0.5% DMSO), and total lysis controls (0.5% DMSO). Cell morphology images were taken using an Essen IncuCyte FLR automated microscope, with six 96-well plates imaged in about 24 minutes. Images were captured and exported and JPEG files. Spent culture media was transfered to black-well plates for the LDH assay, and remaining media was sorted at -80 C for later use. Cells were treated with RLT buffer and frozen until shipped for gene expression analysis. Total RNA was isolated from the cell suspension in 75 uL of Buffer RLT (Qiagen, Germantown, MD 20874) by Quintiles/Expression Analysis (Durham, NC) using a custom isolation procedure. Total RNA from each plate well was transferred to a preamplification plate. Fluidigm's 96.96 Dynamic ArrayTM (Fluidigm, Amsterdam, the Netherlands) technology was used for gene expression analyses by quantitative reverse transcription polymerase chain reaction (qRT-PCR, performed by Quintiles/Expression Analysis, Durham, NC)89. Standard TaqManTM Assays (Applied Biosystems/ThermoFisher Scientific, Foster City, CA) were used to assess the expression of 93 genes selected based on their selectivity and sensitivity to important hepatic receptors known to be modulated by environmental chemicals; importance in human hepatocyte functionality; and hepatotoxicity. […]
row,Structure (SMILES),outcome
1,C[C@@H]1C[C@@H]([C@H](O)CC2CC(=O)NC(=O)C2)C(=O)[C@@H](C)C1,inactive
2,O=[N+]([O-])c1ccc(O)c([N+](=O)[O-])c1,inactive
3,C[C@]12CCC(=O)C[C@@H]1CC[C@@H]1[C@@H]2CC[C@]2(C)[C@@H](O)CC[C@@H]12,inactive
4,O=C(O)C(F)(F)C(F)(F)C(F)(F)C(F)(F)C(F)(F)C(F)(F)C(F)(F)C(F)(F)C(F)(F)C(F)(F)F,inactive
5,Cc1ccccc1N,inactive
6,COc1cc(-c2ccc(N)c(OC)c2)ccc1N,inactive
7,CC12CC1(C)C(=O)N(c1cc(Cl)cc(Cl)c1)C2=O (stereo not drawn),inactive
8,O=C1C2(Cl)C3(Cl)C4(Cl)C(Cl)(Cl)C5(Cl)C3(Cl)C1(Cl)C5(Cl)C24Cl (stereo not drawn),inactive
9,C=CC(=O)OCCCCCC(C)C,inactive
10,ClC1(Cl)C2(Cl)C3(Cl)C4(Cl)C(Cl)(Cl)C5(Cl)C3(Cl)C1(Cl)C5(Cl)C24Cl (stereo not drawn),inactive
11,Oc1cccc2cccnc12,inactive
12,O=c1[nH]c(=O)[nH]c(=O)[nH]1,inactive
13,CCOP(=S)(OCC)SCSP(=S)(OCC)OCC,inactive
14,CN(C)N=O,inactive
15,O=C(O)C(F)(F)C(F)(F)C(F)(F)C(F)(F)C(F)(F)C(F)(F)F,inactive
16,NC(=O)O,inactive
17,CCN1CCC2(CC1)COc1cc3c(cc12)N(C(=O)c1ccc(-c2ccc(-c4nnc(C)o4)cc2C)cc1)CC3,inactive
18,Cn1sc(Cl)cc1=O,inactive
19,CCC(C)(C)c1ccc(O)c(C(C)(C)CC)c1,inactive
20,CCOP(=S)(OCC)Oc1nc(Cl)c(Cl)cc1Cl,inactive
21,CCC(=O)C(CC(C)N(C)C)(c1ccccc1)c1ccccc1 (stereo not drawn),inactive
22,CC(C)(C)c1cc(O)ccc1O,inactive
23,O=C(Nc1ccc2[nH]ccc2c1)c1cc2cc(F)ccc2n1Cc1cccc(F)c1,inactive
24,CC(C)(OO)c1ccccc1,inactive
25,ClCC(Cl)CCl,inactive
26,CC(C)(c1ccccc1)c1ccc(O)c(C(C)(C)c2ccccc2)c1,inactive
27,O=C(O)C(Cl)(Cl)Cl,inactive
28,CC(C)(C)CC(C)(C)c1ccc(O)cc1,inactive
